# Screens: PubChem, National Center for Advancing Translational Sciences (NCATS)
# TDP1 inh: TDP1 (human) enzyme inhibition; Q9NUW8; recombinant TDP1, AlphaScreen DNA substrate cleavage; Potency, µM (titrated, usually from 130 µM), inactives show at the top dose activity change, negative = inhibition, usual class: inhibitors; 0.28% of 350,000 active; AID 485290; further: potency means the concentration at half of the fitted maximal effect; on the % scale 0 is the no-effect control and ±100 the full control effect; nearly all actives have a fitted effect of over 40% in size
# Target sequence (Q9NUW8 whole entry, looked up): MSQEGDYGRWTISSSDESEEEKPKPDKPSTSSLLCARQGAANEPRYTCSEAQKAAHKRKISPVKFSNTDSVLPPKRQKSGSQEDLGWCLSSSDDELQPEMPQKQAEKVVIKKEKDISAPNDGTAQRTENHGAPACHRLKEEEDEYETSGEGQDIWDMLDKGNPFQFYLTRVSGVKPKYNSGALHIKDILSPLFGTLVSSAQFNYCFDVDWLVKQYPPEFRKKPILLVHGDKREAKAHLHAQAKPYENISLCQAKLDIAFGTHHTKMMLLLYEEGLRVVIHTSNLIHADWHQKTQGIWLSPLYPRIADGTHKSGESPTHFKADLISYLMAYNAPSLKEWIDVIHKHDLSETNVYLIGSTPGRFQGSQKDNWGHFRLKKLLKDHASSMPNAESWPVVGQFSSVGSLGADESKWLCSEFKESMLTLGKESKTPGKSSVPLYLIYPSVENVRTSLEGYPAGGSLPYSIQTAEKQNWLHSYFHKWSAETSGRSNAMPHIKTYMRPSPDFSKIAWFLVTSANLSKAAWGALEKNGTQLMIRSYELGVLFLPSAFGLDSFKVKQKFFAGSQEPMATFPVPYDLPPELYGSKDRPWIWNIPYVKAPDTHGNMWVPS
#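 Tdp1 1 nM final; 15 min RT w/ cpd; substrate 15 nM, 5 min; beads 10 ug/ml, 10 min; AlphaScreen read. Neg ctrl: no enzyme.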
# HepG2 viability: counter-screen for TGF-b inhibitors: cytotoxicity in HepG2 cells; HepG2 CAGA-GFP viability, ATP luminescence, 18 h; 0.76% of 410,000 active; Potency, µM (doses to about 46.1 µM), for inactives: top-dose activity change, negative = cytotoxicity, usual class: cytotoxic; further: potency means the concentration at half of the fitted maximal effect
#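 CellTiter-Glo luminescence gave cytotoxicity after 18 hours at 37 degrees C. The cells were HepG2 CAGA-GFP in 1% FBS DMEM, stimulated with 500 pg/mL TGF-beta after compound addition. %Activity was normalised to no-cell wells (complete cell-killing) and DMSO (no toxicity), and curves were fitted and classified.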
# TGFb inhibitor: TGF-b pathway inhibition. HepG2 CAGA-GFP TGF-b/SMAD3 reporter, GFP fluorescence, 18 h; TGF-beta stimulated, 500 pg/mL final. Potency, µM (doses to about 46.1 µM), inactives show top-dose activity, negative = inhibition, usual class: inhibitors. 1.2% of 410,000 active. AID 588855; further: potency means the concentration at half of the fitted maximal effect; on the % scale 0 is the no-effect control and ±100 the full control effect; nearly all actives have a fitted effect of over 65% in size
#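 Cell-based qHTS in HEPG2 carrying a CAGA-GFP Smad reporter; compounds added before 500 pg/mL final TGF-beta, 18 h incubation at 37 degrees C, GFP fluorescence quantified per cell by imaging cytometry.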
# DT40 TDP1 CPT: DT40-hTDP1 cell growth loss with CPT | chicken DT40 Tdp1-/-;hTDP1 cells + 20 nM CPT, ATP luminescence, 48 h | Potency, µM (titrated, usually from 46.2 µM), without a hit: top-dose activity change, negative = growth inhibition, hits mostly inhibitors | 12% of 420,000 active; further: potency means the concentration at half of the fitted maximal effect; on the % scale 0 is the no-effect control and ±100 the full control effect; nearly all actives have a fitted effect of over 55% in size
#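 Cell growth measured by CellTiter-Glo luminescence after a minimum 48 h, 37 C compound exposure with 20 nM CPT in Tdp1-knockout DT40 cells stably expressing hTDP1, seeded 400/well; qHTS titration format.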
# DT40 TDP1 no CPT: qHTS for Inhibitors of human tyrosyl-DNA phosphodiesterase 1 (TDP1): qHTS in cells in absence of CPT; Potency, µM (top dose mostly 46.2 µM), for inactives: at the highest dose activity change, negative = growth inhibition, hits mostly inhibitors; 15% of 420,000 active; DT40 Tdp1-/- hTDP1 cells, no CPT, ATP luminescence, 48 h; AID 686978, 2013; further: potency means the concentration at half of the fitted maximal effect; on the % scale 0 is the no-effect control and ±100 the full control effect; nearly all actives have a fitted effect of over 55% in size
#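 Cells were dispensed at 400 per well, compounds added by pin tool, plates incubated ≥48 hr at 37 °C, then CellTiter-Glo added for 30 min at room temperature before luminescence reading. Line: DT40 Tdp1-/- complemented with hTDP1; camptothecin omitted.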
# IL-1B inflam inh: inflammasome signaling inhibition, IL-1 beta readout; THP-1 LPS/ATP IL-1B secretion, AlphaLISA, 16 h; active compounds read low; activity change, % at 57.5 µM; 4.7% of 360,000 active; in the data active means activity change below about -50%; inconclusive means mostly about -30% to -49%; further: on the % scale 0 is the no-effect control and ±100 the full control effect
#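 Secreted IL-1B measured by AlphaLISA bead assay after 16 h compound exposure of THP-1 cells; compounds (final up to 57.5 uM) added 1 h before LPS (250 ng/mL) and ATP (1.25 mM) stimulation; lower signal means less secretion.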
# An asterisk follows results filed as active; ? = inconclusive; · = no result given. Most compounds without a hit are left out; they make up all but 18% or so of the library. Unless noted, the call rests on the fitted dose curve; in most records, active means well fitted curve in the direction sought with a large enough effect; inconclusive means small, poorly fitted or top-dose-only effect, or another doubt; inactive means no such curve, though single readings can be large; an effect the other way counts as inactive or inconclusive.
SMILES,TDP1 inh,HepG2 viability,TGFb inhibitor,DT40 TDP1 CPT,DT40 TDP1 no CPT,IL-1B inflam inh
NS(=O)(=O)c1ccc(Nc2ccc([N+](=O)[O-])c3nonc23)cc1,9%,-21%,?,-24%,-17%,36
Cc1c(Cl)cccc1NC(=O)Cn1nc(C)n2cccc2c1=O,-1%,1%,20%,-1%,28%,-6
CC(=O)C1=C(O)C(=O)N(c2ccc(Br)cc2)C1c1cccc([N+](=O)[O-])c1 (configuration not stated),4%,-1%,-16%,0%,22%,0
O=C(Nc1ccc(OC(F)(F)F)cc1)c1noc2c1CCCC2,4%,0%,·,7%,-10%,·
COc1ccc(N2CCN(S(=O)(=O)c3ccc4c(c3)NC(=O)CC(=O)N4)CC2)cc1,6%,-1%,-3%,-29%,3%,33
O=C(Nc1cccc(-c2nc3ccccc3o2)c1)c1cccnc1,1%,-20%,-7%,?,21µM*,11
Cc1ccc2nc(-c3cccc(NS(C)(=O)=O)c3)cc(-c3ccccc3)c2c1,5%,-75%,?,?,?,-100*
CC1Sc2ccc(S(=O)(=O)CCC(=O)N(C)Cc3ccccc3)cc2NC1=O (configuration not stated),·,-7%,-20%,18µM*,?,29
COc1ccc(CN2C(=O)Cc3c2nc(N)c2c(N)nc(N4CCCCC4)c(C#N)c32)cc1,4%,·,·,·,·,·
COc1cccc(/C=N/NC(=O)c2ccccc2N(Cc2ccccc2)S(=O)(=O)c2ccccc2)c1OC,9%,-14%,-2%,23µM*,18µM*,-5
Nc1ccc2oc3ccc(N)cc3c(=O)c2c1,3%,-32%,17%,4%,-7%,-73*
O=S(=O)(c1ccccc1)c1cc(O)ccc1O,6%,3%,-5%,3.3µM*,7.3µM*,0
CCOC(=O)[C@]12CCCC=C1N(Cc1ccc(Cl)cc1Cl)C(=O)[C@H](CC(=O)NCCCOC)C2,·,·,·,?,16µM*,-14
Cc1[nH]c(=O)[nH]c(=O)c1NC(=O)c1ccccc1[N+](=O)[O-],·,2%,15%,6%,-4%,18
O=C(Cc1cccs1)NC(c1ccccc1)c1ccccc1,5%,22%,29%,-1%,-9%,-14
CCOC(=O)N1CCN(C(=O)c2cccc(S(=O)(=O)Nc3ccc(Br)cc3)c2)CC1,2%,0%,-16%,-29%,?,9
CC(C)NCC(O)COC1C2CC3CC(C2)CC1C3 (configuration not stated),6%,4%,9%,21%,16%,3
Nc1ncn([C@H]2C[C@H](O)[C@@H](CO)O2)c(=O)n1,·,-8%,-2%,0.041µM*,0.1µM*,4
Clc1ccc(CSc2nncn2-c2ccccn2)cc1,7%,-8%,2%,?,-18%,-10
CC(CN1CCN(CCOCCO)CC1)CN1c2ccccc2Sc2ccc(Cl)cc21 (configuration not stated),·,13µM*,?,?,?,-26
Cc1cccc(N=Cc2[nH]c3ccc(Br)c(Cl)c3c2O)c1,4%,-4%,14%,26µM*,?,43
CCN1C(=O)[C@@H]2[C@@H](c3ccc(SC4CCCCC4)c(OC)c3)N3CCC[C@@]3(C(=O)OC)[C@@H]2C1=O,1%,-17%,9%,23µM*,?,-3
Cc1ccc(Cl)cc1NS(=O)(=O)c1cc2c(cc1F)NC(=O)CC2,-6%,·,·,·,·,·
Cc1cccc(C)c1NC(=O)C1(C)CCC(=O)N1c1cc(C(C)(C)C)nn1C (configuration not stated),·,-1%,-1%,-6%,-5%,-2
O=C(Nc1nnc(-c2ccc(Cl)s2)o1)C1CCCCC1,·,7%,10%,15µM*,?,-13
SMILES,TDP1 inh,HepG2 viability,TGFb inhibitor,DT40 TDP1 CPT,DT40 TDP1 no CPT,IL-1B inflam inh
Cc1ccc(Cn2c(Sc3nccc(C)n3)nc3c2c(=O)[nH]c(=O)n3C)cc1,0%,-17%,0%,-28%,?,10
Cc1cc(C)cc(NC(=O)CSc2nncn3c2cc2occc23)c1,-5%,-11%,1%,-25%,?,·
COc1ccc(C2C3=C(CC(C)(C)CC3=O)Oc3ncn(CC(C)C)c(=N)c32)cc1 (configuration not stated),7%,-8%,?,?,?,-60*
CCN1CCN(C(=O)c2ccccc2Nc2ccc(SC(F)F)cc2)CC1,-3%,-16%,1%,-9%,-22%,?
O=C(CN(C(=O)c1cc2c(s1)CCC2)C1CCCC1)NCc1cccs1,-2%,-14%,-27%,8.2µM*,18µM*,?
O=c1[nH]c(/C=C\c2ccc(O)c(Cl)c2)nc(O)c1[N+](=O)[O-],·,5%,1%,1%,19%,12
CCC(C)NCC(O)(c1ccc(Cl)cc1)c1ccc(Cl)cc1 (configuration not stated),3%,-99%,?,23µM*,23µM*,?
O=C(N/N=C/c1cc(Br)cc(Br)c1O)c1cccc(S(=O)(=O)N2CCOCC2)c1,·,-6%,-14%,3.7µM*,3.7µM*,80
Fc1ccccc1-c1csc(=Nc2cccnc2)n1CC1CCCO1 (configuration not stated),-4%,-9%,-8%,?,?,-66*
Cc1ccc(NC(=O)Nc2ccc3snnc3c2)cc1C,3%,-32%,-19%,?,?,·
O=C(/C=C/c1ccco1)Nc1ccc(Cl)c(S(=O)(=O)N2CCOCC2)c1,8%,-11%,?,?,?,-2
